The results in this text go back to PubChem BioAssay (NCATS).

Values joined by “and” are separate entries in the source; they are usually repeats but may differ in a detail not shown here. Equal values may be shown once. Results filed as inconclusive are left out. A number with no mark means an inactive call. Calls follow the shape of the dose curve; as a rule, active = well fitted curve in the direction sought with a large enough effect; inconclusive = small, poorly fitted or top-dose-only effect, or another doubt; inactive = no such curve, though single readings can be large or run the other way.
% is scaled to controls: 0 for no effect and ±100 for the full control effect.

The nature of the assay: qHTS Assay for Identifying Gametocytocidal Compounds (AID 743244).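 Also: actives lower the fluorescent signal which means gametocytes are killed.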 As to conditions: P. falciparum 3D7 stage III-V gametocytes, alamarBlue, 72 h; max response: stronger effect = lower value. The essentials:
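In this qHTS viability screen, late-stage 3D7 gametocytes are incubated with compound for 72 h, then with alamarBlue for 24 h; reduced resorufin fluorescence marks killing.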
For orientation: In qHTS, concentration-response curves come from the screen itself.
In the case of `CC1(C)CO[C@@H](CC(=O)O)CN1`, the max response was 28.1%. For `C[C@H]1O[C@@H](n2cc(F)c(=O)[nH]c2=O)[C@H](O)[C@@H]1O`, the max response was 0.485%. As to `O=Cc1ccccc1C=O`, the max response was -3.58%. For `NC(=O)NNc1ccccc1` the value was 5.12% and -3.42%; for `CN(C)CCCO[C@@H]1[C@H]2OC(C)(C)O[C@H]2O[C@@H]1C(O)CO` (some centres undefined), -6.36%. Take `CC(C)(C)NCC(O)COc1ccc(NC(=O)NC2CCCCC2)cc1` (centres undefined): the max response was 11.9%. `C[C@]12CC[C@@H]3c4ccc(O)cc4CC[C@H]3[C@@H]1CC[C@@H]2OC(=O)CCC1CCCC1`: the max response was -9.98% and 14%. On to `COc1ccc2cc1Oc1cc3c(cc1OC)CC[N+](C)(C)[C@H]3Cc1ccc(cc1)Oc1c(OC)c(OC)cc3c1[C@@H](C2)[N+](C)(C)CC3`, for which the max response is -8.04%. Take `CN1[C@@H]2CC(OC(=O)[C@H](CO)c3ccccc3)C[C@H]1[C@@H]1O[C@@H]12` (some centres undefined): the max response is 9.71% and 1.92%.

Take `CCN(CC)C(=O)Nc1ccc(OCC(O)CNC(C)(C)C)c(C(C)=O)c1` (centres undefined): the max response is -3.18%.

On to `Nc1nc2c(ncn2CCC(CO)CO)c(=O)[nH]1`, for which the max response is -1.67%.

For `O=C(O)[C@@H]1CSCN1`, the max response is -11.5%. For `N[C@@H](CSSC[C@H](N)C(=O)O)C(=O)O`, the max response was 13.6%. Consider `O=C(O)Cc1sc(-c2ccccc2)nc1-c1ccc(Cl)cc1`, for which the max response was -5.46% and 46.6% and 14.6%.
